# Experimental data published in the supplement of paper PMC4466140.
# Tests used:
# Experiment in all cases: SPOT peptide array binding signal intensity (averaged, normalized) (arbitrary units (background-subtracted, floor 0; scale differs between SH3 domains)); higher = stronger binding of the SH3 domain to the peptide
# AgAbp1 = target: AgAbp1
# Outline: (§1)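 The binding signal is the normalized, background-subtracted spot intensity averaged over replicates; its arbitrary units differ between domains. It was obtained by incubating 10 μg/ml GST-fused SH3 domains from four yeast species overnight at 4°C in TBS-based blocking buffer on cellulose membranes with synthetic 15-mer peptides, cysteines replaced by serines, then detecting with anti-GST antibody, HRP anti-mouse secondary and luminol.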
# AgBbc1 = target: AgBbc1
# Outline: as §1
# AgBem1-D1 = target: AgBem1-D1
# Outline: as §1
# AgBzz1-D1 = target: AgBzz1-D1
# Outline: as §1
# AgBzz1-D2 = target: AgBzz1-D2
# Outline: as §1
# AgCyk3 = target: AgCyk3
# Outline: as §1
# AgFus1 = target: AgFus1
# Outline: as §1
# AgHof1 = target: AgHof1
# Outline: as §1
# AgHse1 = target: AgHse1
# Outline: as §1
# AgLsb1 = target: AgLsb1
# Outline: as §1
# AgLsb4 = target: AgLsb4
# Outline: as §1
# AgMyo5 = target: AgMyo5
# Outline: as §1
# AgNbp2 = target: AgNbp2
# Outline: as §1
# AgRvs167 = target: AgRvs167
# Outline: as §1
# AgSho1 = target: AgSho1
# Outline: as §1
# AgSla1-D1-D2 = target: AgSla1-D1-D2
# Outline: as §1
# AgSla1-D3 = target: AgSla1-D3
# Outline: as §1
# CaAbp1-D1 = target: CaAbp1-D1
# Outline: as §1
# CaAbp1-D2 = target: CaAbp1-D2
# Outline: as §1
# CaBbc1 = target: CaBbc1
# Outline: as §1
# CaBem1-D1 = target: CaBem1-D1
# Outline: as §1
# CaBzz1-D1 = target: CaBzz1-D1
# Outline: as §1
# CaBzz1-D2 = target: CaBzz1-D2
# Outline: as §1
# CaCyk3 = target: CaCyk3
# Outline: as §1
# CaFus1 = target: CaFus1
# Outline: as §1
# CaHof1 = target: CaHof1
# Outline: as §1
# CaHse1 = target: CaHse1
# Outline: as §1
# CaLsb1 = target: CaLsb1
# Outline: as §1
# CaLsb4 = target: CaLsb4
# Outline: as §1
# CaMyo5 = target: CaMyo5
# Outline: as §1
# CaNbp2 = target: CaNbp2
# Outline: as §1
# CaRvs167 = target: CaRvs167
# Outline: as §1
# CaRvs167-3 = target: CaRvs167-3
# Outline: as §1
# CaSho1 = target: CaSho1
# Outline: as §1
# CaSla1-D1-D2 = target: CaSla1-D1-D2
# Outline: as §1
# CaSla1-D3 = target: CaSla1-D3
# Outline: as §1
# ScAbp1 = target: ScAbp1
# Outline: as §1
# ScBbc1 = target: ScBbc1
# Outline: as §1
# ScBem1-D1 = target: ScBem1-D1
# Outline: as §1
# ScBzz1-D1 = target: ScBzz1-D1
# Outline: as §1
# ScBzz1-D2 = target: ScBzz1-D2
# Outline: as §1
# ScCyk3 = target: ScCyk3
# Outline: as §1
# ScFus1 = target: ScFus1
# Outline: as §1
# ScHof1 = target: ScHof1
# Outline: as §1
# ScHse1 = target: ScHse1
# Outline: as §1
# ScLsb1 = target: ScLsb1
# Outline: as §1
# ScLsb2 = target: ScLsb2
# Outline: as §1
# ScLsb3 = target: ScLsb3
# Outline: as §1
# ScLsb4 = target: ScLsb4
# Outline: as §1
# ScMyo3 = target: ScMyo3
# Outline: as §1
# ScMyo5 = target: ScMyo5
# Outline: as §1
# ScNbp2 = target: ScNbp2
# Outline: as §1
# ScPex13 = target: ScPex13
# Outline: as §1
# ScRvs167 = target: ScRvs167
# Outline: as §1
# ScSho1 = target: ScSho1
# Outline: as §1
# ScSla1-D1-D2 = target: ScSla1-D1-D2
# Outline: as §1
# ScSla1-D3 = target: ScSla1-D3
# Outline: as §1
# SpAbp1-D1 = target: SpAbp1-D1
# Outline: as §1
# SpBbc1 = target: SpBbc1
# Outline: as §1
# SpBzz1-D1 = target: SpBzz1-D1
# Outline: as §1
# SpBzz1-D2 = target: SpBzz1-D2
# Outline: as §1
# SpCyk3 = target: SpCyk3
# Outline: as §1
# SpHof1 = target: SpHof1
# Outline: as §1
# SpHof1-2 = target: SpHof1-2
# Outline: as §1
# SpHof1-3 = target: SpHof1-3
# Outline: as §1
# SpHse1 = target: SpHse1
# Outline: as §1
# SpLsb1 = target: SpLsb1
# Outline: as §1
# SpLsb4 = target: SpLsb4
# Outline: as §1
# SpMyo1 = target: SpMyo1
# Outline: as §1
# SpNbp2 = target: SpNbp2
# Outline: as §1
# SpPex13 = target: SpPex13
# Outline: as §1
# SpRvs167 = target: SpRvs167
# Outline: as §1
# SpSla1-D1-D2 = target: SpSla1-D1-D2
# Outline: as §1
# SpSla1-D3 = target: SpSla1-D3
# Outline: as §1
binder,measurement,setting,value
APKREAPKPPANTSP,SPOT peptide array binding signal intensity,AgAbp1,1
same,SPOT peptide array binding signal intensity,AgBbc1,112
same,SPOT peptide array binding signal intensity,AgBem1-D1,34
same,SPOT peptide array binding signal intensity,AgBzz1-D1,178
same,SPOT peptide array binding signal intensity,AgBzz1-D2,2.5
same,SPOT peptide array binding signal intensity,AgCyk3,≤ 0
same,SPOT peptide array binding signal intensity,AgFus1,≤ 0
same,SPOT peptide array binding signal intensity,AgHof1,6
same,SPOT peptide array binding signal intensity,AgHse1,≤ 0
same,SPOT peptide array binding signal intensity,AgLsb1,4.5
same,SPOT peptide array binding signal intensity,AgLsb4,≤ 0
same,SPOT peptide array binding signal intensity,AgMyo5,265
same,SPOT peptide array binding signal intensity,AgNbp2,382
same,SPOT peptide array binding signal intensity,AgRvs167,≤ 0
same,SPOT peptide array binding signal intensity,AgSho1,≤ 0
same,SPOT peptide array binding signal intensity,AgSla1-D1-D2,≤ 0
same,SPOT peptide array binding signal intensity,AgSla1-D3,8
same,SPOT peptide array binding signal intensity,CaAbp1-D1,6
same,SPOT peptide array binding signal intensity,CaAbp1-D2,11
same,SPOT peptide array binding signal intensity,CaBbc1,251
same,SPOT peptide array binding signal intensity,CaBem1-D1,14
same,SPOT peptide array binding signal intensity,CaBzz1-D1,2040
same,SPOT peptide array binding signal intensity,CaBzz1-D2,2090
same,SPOT peptide array binding signal intensity,CaCyk3,≤ 0
same,SPOT peptide array binding signal intensity,CaFus1,18
same,SPOT peptide array binding signal intensity,CaHof1,≤ 0
same,SPOT peptide array binding signal intensity,CaHse1,1.5
same,SPOT peptide array binding signal intensity,CaLsb1,≤ 0
same,SPOT peptide array binding signal intensity,CaLsb4,≤ 0
same,SPOT peptide array binding signal intensity,CaMyo5,1.75
same,SPOT peptide array binding signal intensity,CaNbp2,1520
same,SPOT peptide array binding signal intensity,CaRvs167,0.5
same,SPOT peptide array binding signal intensity,CaRvs167-3,2
same,SPOT peptide array binding signal intensity,CaSho1,≤ 0
same,SPOT peptide array binding signal intensity,CaSla1-D1-D2,106
same,SPOT peptide array binding signal intensity,CaSla1-D3,0.25
same,SPOT peptide array binding signal intensity,ScAbp1,≤ 0
same,SPOT peptide array binding signal intensity,ScBbc1,156
same,SPOT peptide array binding signal intensity,ScBem1-D1,4.5
same,SPOT peptide array binding signal intensity,ScBzz1-D1,348
same,SPOT peptide array binding signal intensity,ScBzz1-D2,5
same,SPOT peptide array binding signal intensity,ScCyk3,≤ 0
same,SPOT peptide array binding signal intensity,ScFus1,≤ 0
same,SPOT peptide array binding signal intensity,ScHof1,≤ 0
same,SPOT peptide array binding signal intensity,ScHse1,≤ 0
same,SPOT peptide array binding signal intensity,ScLsb1,≤ 0
same,SPOT peptide array binding signal intensity,ScLsb2,≤ 0
same,SPOT peptide array binding signal intensity,ScLsb3,4.5
same,SPOT peptide array binding signal intensity,ScLsb4,≤ 0
same,SPOT peptide array binding signal intensity,ScMyo3,616
same,SPOT peptide array binding signal intensity,ScMyo5,414
same,SPOT peptide array binding signal intensity,ScNbp2,1140
same,SPOT peptide array binding signal intensity,ScPex13,47.8
same,SPOT peptide array binding signal intensity,ScRvs167,1
same,SPOT peptide array binding signal intensity,ScSho1,≤ 0
same,SPOT peptide array binding signal intensity,ScSla1-D1-D2,738
same,SPOT peptide array binding signal intensity,ScSla1-D3,16.2
same,SPOT peptide array binding signal intensity,SpAbp1-D1,15
same,SPOT peptide array binding signal intensity,SpBbc1,1
same,SPOT peptide array binding signal intensity,SpBzz1-D1,86
same,SPOT peptide array binding signal intensity,SpBzz1-D2,0.25
same,SPOT peptide array binding signal intensity,SpCyk3,≤ 0
same,SPOT peptide array binding signal intensity,SpHof1,≤ 0
same,SPOT peptide array binding signal intensity,SpHof1-2,≤ 0
same,SPOT peptide array binding signal intensity,SpHof1-3,6.25
same,SPOT peptide array binding signal intensity,SpHse1,3.5
same,SPOT peptide array binding signal intensity,SpLsb1,≤ 0
same,SPOT peptide array binding signal intensity,SpLsb4,≤ 0
same,SPOT peptide array binding signal intensity,SpMyo1,1270
same,SPOT peptide array binding signal intensity,SpNbp2,1
same,SPOT peptide array binding signal intensity,SpPex13,≤ 0
same,SPOT peptide array binding signal intensity,SpRvs167,2.67
same,SPOT peptide array binding signal intensity,SpSla1-D1-D2,≤ 0
same,SPOT peptide array binding signal intensity,SpSla1-D3,0.5
